In PubChem BioAssay (EPA / NIEHS) one finds outcome and AC50 data, which are given here for 37 compounds.

Several values for one entry are separate records, joined by “and”; a condition that tells them apart may be missing. Equal entries are not always repeated. More than one record can exist for a structure, and the calls need not agree. Activity calls are given as the source filed them. The calls were made as follows: active = hit-call score of the fitted dose curve at least 0.9, where 1 is the maximum; inactive = score below 0.9.

Read-out in the assay: Monokine induced gamma interferon (MIG), CXCL9 (gene 4283)
The assay can be described thus: BSK_hDFCGF_MIG: BioMAP Diversity Plus: hDFCGF Assay for Monokine induced gamma interferon (MIG) Biomarker Activity (AID 2283063). Conditions: primary human foreskin fibroblasts; actives raise or lower the signal. The method, then:
BSK_hDFCGF is a cell-based, multiplexed-readout assay that uses foreskin fibroblast, a human skin primary cell, with measurements taken at 24 hours after chemical dosing in a 96-well plate.BSK_hDFCGF_MIG is an assay component measured in the BSK_hDFCGF assay. It measures MIG antibody related to regulation of gene expression using ELISA technology.Data from the assay component BSK_hDFCGF_MIG was analyzed into 1 assay endpoint. This assay endpoint, BSK_hDFCGF_MIG, was analyzed with bidirectional fitting relative to DMSO as the negative control and baseline of activity. Using a type of binding reporter, gain or loss-of-signal activity can be used to understand changes in the signaling as they relate to the gene CXCL9. Furthermore, this assay endpoint can be referred to as a primary readout, because this assay has produced multiple assay endpoints where this one serves a signaling function. To generalize the intended target to other relatable targets, this assay endpoint is annotated to the cytokine intended target family, where the subfamily is chemotactic factor.
The levels of cell surface (or secreted, indicated by the prefix "s") biomarker endpoints were measured by ELISA. Overt cytotoxicity to cells in confluent adherent cultures (all systems other than the BT system) was assessed by measuring total protein levels using sulforhodamine B (SRB) staining in parallel cultures at the time of biomarker measurements, indicated as SRB endpoints. For proliferation assays for adherent cell types, individual cell types are cultured at sub-confluence and relative cell numbers quantified by SRB staining at time points optimized for each system (48 h: 3C and CASM3C systems; 72 h: BT and HDF3CGF systems; 96 h: SAg system). SRB was performed by staining cells with 0.1% SRB after fixation with 10% TCA and reading wells at 560 nm.Viability and proliferation of PBMC (T cells) was quantified by Alamar Blue reduction for the SAg and BT systems. For PBMC viability (referred to as PBMC Cytotoxicity within the assay endpoint names), cells were plated (75,000/well in a 96-well plate) and then chemical samples added for 1 h before addition of activators, SEB and TSST-1 (20 ng/mL final concentration each). Cells were incubated for 90 h. Then, Alamar Blue (20 uL/well) (Invitrogen, Cat DAL1100) was added for 6 h, and the plates were read with a fluorescence microplate reader at 546/580 nm (excitation/emission). For PBMC proliferation, cells were plated and activated as above but incubated for only 16 h prior to addition of Alamar Blue. Plates were read after 6 h.
As to `O=S(=O)(O)C(F)(F)C(F)(F)C(F)(F)C(F)(F)C(F)(F)C(F)(F)C(F)(F)F`, the outcome was inactive.
For the compound `CCO[Si](CCC(F)(F)C(F)(F)C(F)(F)C(F)(F)C(F)(F)C(F)(F)F)(OCC)OCC`, the outcome was inactive.
Still for that read-out and setting: the entry for `O=P(O)(O)OCCC(F)(F)C(F)(F)C(F)(F)C(F)(F)C(F)(F)C(F)(F)F` is “inactive”; for `Nc1ccc([N+](=O)[O-])cc1O` it is “inactive”.
Same read-out and setting: the entry for `CCCCCCCCC(F)(F)C(F)(F)C(F)(F)C(F)(F)C(F)(F)C(F)(F)F` is “inactive”.
Turning to `CC(CCl)OP(=O)(OC(C)CCl)OC(C)CCl` (stereo not given), the result was inactive.
As a reminder, the AC50 is the concentration giving half of the maximal activity seen. For `CC(=O)Nc1ccc(N=Nc2cc(C)ccc2O)cc1`, the AC50 was 33.8 µM (active).
For `C=CC/C=C/C/C=C/C/C=C/C`, the result was inactive.
Regarding `O=C(O)C(F)(F)C(F)(F)C(F)(F)C(F)(F)C(F)(F)C(F)(F)C(F)(F)C(F)(F)C(F)(F)C(F)(F)C(F)(F)C(F)(F)F`, the AC50 is 2.35 µM (active) and 1.17 µM (active).
For `OCC(F)(F)C(F)(F)C(F)(F)F`, the result was inactive.
As to `OCCCC(F)(F)C(F)(F)C(F)(F)F`, the result was inactive.
Same read-out and setting: for `O=C(CC(=O)C(F)(F)C(F)(F)F)C(F)(F)F` the value was “inactive”.
With `N=C(N)C(F)(F)C(F)(F)C(F)(F)C(F)(F)C(F)(F)C(F)(F)C(F)(F)F`, the concentration at half-maximal activity (AC50) is 46 µM (active) and the result was inactive.
Consider `CCc1ccc(C(c2ccc(CC)cc2)C(Cl)Cl)cc1`, for which the half-maximal activity concentration (AC50) is 31.8 µM (active).
Same read-out and setting: the figure for `C=CC(=O)OCC(F)(F)C(F)(F)C(F)(F)C(F)(F)COC(=O)C=C` is 3.49 µM (active) and 3.32 µM (active).
On to `FC(F)(F)C(F)(F)C(F)(F)C(F)(F)C(F)(F)C(F)(F)CC1CO1` (stereo not given), for which the outcome was inactive.
The same measure, in the same setting: the entry for `O=S(=O)(OCCOC(F)(F)F)C(F)(F)F` is “inactive”; for `FC(F)(F)C(F)(F)C(F)(F)C(F)(F)C(F)(F)C(F)(F)C(F)(F)C(F)(F)F` it is “inactive”; for `Oc1ccc(Nc2ccccc2)cc1` it is “inactive”.
On the same count and under the same terms, the entry for `C=C(C)C(=O)OCC(F)(F)C(F)(F)C(F)(F)F` is “inactive”.
In the case of `FC(F)(F)C(F)(F)C(F)(F)C(F)(F)CCI`, the outcome was inactive and the concentration at half-maximal activity (AC50) is 49.3 µM (active).
As to `O=C(O)C(F)(OC(F)(F)C(F)(OC(F)(F)C(F)(OC(F)(F)C(F)(F)C(F)(F)F)C(F)(F)F)C(F)(F)F)C(F)(F)F` (stereo not given), the outcome was inactive.
The same measure, in the same setting: the entry for `C=CC(=O)OCC(F)(F)C(F)(F)C(F)(F)C(F)(F)C(F)(F)C(F)(F)C(F)(F)F` is “inactive”.
Regarding `O[Si](c1ccccc1)(c1ccccc1)c1ccccc1`, the result was inactive.
The same measure, in the same setting: for `FC(F)(F)C(F)(F)C(F)(F)CI` the value was “inactive”.
Still for that read-out and setting: for `C=C(C)C(=O)OCC(F)(F)C(F)(F)C(F)(F)C(F)(F)C(F)(F)C(F)(F)C(F)(F)F` the value was “inactive”; for `FC(F)(F)C(F)(F)C(F)(F)C(F)(F)C(F)(F)C(F)(F)C(F)(F)C(F)(F)CCS`, “inactive”.
In the case of `FC(F)(F)C(F)(F)C(F)(F)C(F)(F)C(F)(F)CCI`, the outcome was inactive and the concentration at half-maximal activity (AC50) is 30 µM (active).
As to `O=C(O)C(F)(F)C(F)(F)OC(F)(F)F`, the outcome was inactive.
Take `C=CC(F)(F)C(F)(F)C(F)(F)C(F)(F)C(F)(F)C(F)(F)C(F)(F)C(F)(F)F`: the outcome was inactive.
On the same count and under the same terms, the entry for `C=CC(F)(F)C(F)(F)C(F)(F)C(F)(F)C(F)(F)C(F)(F)C(F)(F)C(F)(F)C=C` is “inactive”; for `O=S(=O)(OCC(F)F)C(F)(F)F` it is “inactive”.
Same read-out and setting: the entry for `OCC(F)(F)C(F)(F)C(F)(F)C(F)(F)C(F)(F)C(F)F` is “inactive”.
For the compound `FC(F)(F)C(F)(F)C(F)(F)C(F)(F)C(F)(F)C(F)(F)C(F)(F)I`, the outcome was inactive.
On the same count and under the same terms, for `O=C(O)C(F)(F)C(F)(F)F` the value was “inactive”; for `NC(=O)C(F)(F)C(F)(F)C(F)(F)C(F)(F)F`, “inactive”.
In the case of `CCCCCCC(C)OC(=O)CCCCC(=O)OC(C)CCCCCC` (stereo not given), the outcome was inactive.
